# Measurements: ChEMBL document CHEMBL5598561, “ASAP - In vitro binding kinetics” (2024)
# Biological target: Nonstructural protein 3 (Zika virus) (UniProt A0A024AXB9)
# Sequence (A0A024AXB9 as listed by the source): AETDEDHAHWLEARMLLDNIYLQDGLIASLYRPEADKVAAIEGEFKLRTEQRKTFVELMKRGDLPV
smiles,measurement,setting,value
CNC(=O)[C@H](Nc1ccc2c(c1)CNC2)c1cc(Cl)cc(C2CC2)c1,pKD,"PRVABC59, Concentration 10.0 uM, Immobilization level 10000.0 pg/mm2, Rmax 21.0 pg/mm2, ka 735105.2 M-1s-1, kd 0.212 1/s",6.54
same,pKD,"PRVABC59, Concentration 10.0 uM, Immobilization level 12000.0 pg/mm2, Rmax 44.0 pg/mm2, ka 423211.762 M-1s-1, kd 0.126 1/s",6.53
same,pKD,"PRVABC59, Concentration 10.0 uM, Immobilization level 13000.0 pg/mm2, Rmax 34.0 pg/mm2, ka 634638.949 M-1s-1, kd 0.171 1/s",6.57
O=C(Nc1ccc2c(c1)CNC2)c1cc(Br)cc2ccccc12,pKD,"PRVABC59, Concentration 10.0 uM, Immobilization level 10000.0 pg/mm2, Rmax 20.0 pg/mm2, ka 1054680.734 M-1s-1, kd 0.691 1/s",6.18
same,pKD,"PRVABC59, Concentration 10.0 uM, Immobilization level 12000.0 pg/mm2, Rmax 63.0 pg/mm2, ka 507441.603 M-1s-1, kd 0.463 1/s",6.04
same,pKD,"PRVABC59, Concentration 10.0 uM, Immobilization level 13000.0 pg/mm2, Rmax 45.0 pg/mm2, ka 357590.388 M-1s-1, kd 0.673 1/s",5.72
CCc1cc(Cl)cc(C(=O)Nc2ccc3c(c2)CNC3)c1,pKD,"PRVABC59, Concentration 10.0 uM, Immobilization level 10000.0 pg/mm2, Rmax 7.0 pg/mm2, ka 456970.038 M-1s-1, kd 1.322 1/s",5.54
same,pKD,"PRVABC59, Concentration 10.0 uM, Immobilization level 12000.0 pg/mm2, Rmax 55.0 pg/mm2, ka 33985.237 M-1s-1, kd 0.743 1/s",4.66
same,pKD,"PRVABC59, Concentration 10.0 uM, Immobilization level 13000.0 pg/mm2, Rmax 17.0 pg/mm2, ka 179212.289 M-1s-1, kd 1.129 1/s",5.2
O=C(Nc1ccc2c(c1)CNC2)c1cc(Br)cc2c1OCO2,pKD,"PRVABC59, Concentration 10.0 uM, Immobilization level 10000.0 pg/mm2, Rmax 23.0 pg/mm2, ka 221801.012 M-1s-1, kd 2.02 1/s",5.04
same,pKD,"PRVABC59, Concentration 10.0 uM, Immobilization level 12000.0 pg/mm2, Rmax 42.0 pg/mm2, ka 116147.62 M-1s-1, kd 1.164 1/s",5
same,pKD,"PRVABC59, Concentration 10.0 uM, Immobilization level 13000.0 pg/mm2, Rmax 30.0 pg/mm2, ka 164731.302 M-1s-1, kd 1.67 1/s",4.99
Nc1cc(Cl)cc(C(=O)Nc2ccc3c(c2)CNC3)c1N,pKD,"PRVABC59, Concentration 10.0 uM, Immobilization level 10000.0 pg/mm2, Rmax 26.0 pg/mm2, ka 624754.243 M-1s-1, kd 0.161 1/s",6.59
same,pKD,"PRVABC59, Concentration 10.0 uM, Immobilization level 12000.0 pg/mm2, Rmax 44.0 pg/mm2, ka 261141.936 M-1s-1, kd 1.029 1/s",5.4
same,pKD,"PRVABC59, Concentration 10.0 uM, Immobilization level 13000.0 pg/mm2, Rmax 23.0 pg/mm2, ka 816818.479 M-1s-1, kd 0.326 1/s",6.4
O=C(Nc1cc(Cl)cc(C(=O)Nc2ccc3c(c2)CNC3)c1)OCc1ccccc1,pKD,"PRVABC59, Concentration 1.0 uM, Immobilization level 3900.0 pg/mm2, Rmax 38.0 pg/mm2, ka 196121.646 M-1s-1, kd 0.113 1/s",6.24
same,pKD,"PRVABC59, Concentration 1.0 uM, Immobilization level 4900.0 pg/mm2, Rmax 45.0 pg/mm2, ka 144681.299 M-1s-1, kd 0.064 1/s",6.35
same,pKD,"PRVABC59, Concentration 1.0 uM, Immobilization level 4900.0 pg/mm2, Rmax 45.0 pg/mm2, ka 172692.705 M-1s-1, kd 0.081 1/s",6.33
same,pKD,"PRVABC59, Concentration 1.0 uM, Immobilization level 5500.0 pg/mm2, Rmax 49.0 pg/mm2, ka 194075.024 M-1s-1, kd 0.087 1/s",6.35
same,pKD,"PRVABC59, Concentration 1.0 uM, Immobilization level 5500.0 pg/mm2, Rmax 54.0 pg/mm2, ka 112858.156 M-1s-1, kd 0.052 1/s",6.33
same,pKD,"PRVABC59, Concentration 10.0 uM, Immobilization level 3900.0 pg/mm2, Rmax 44.0 pg/mm2, ka 164681.147 M-1s-1, kd 0.126 1/s",6.12
COc1cc(Br)cc(C(=O)Nc2ccc3c(c2)CNC3)c1,pKD,"PRVABC59, Concentration 10.0 uM, Immobilization level 3900.0 pg/mm2, Rmax 30.0 pg/mm2, ka 1022660.121 M-1s-1, kd 0.519 1/s",6.29
same,pKD,"PRVABC59, Concentration 10.0 uM, Immobilization level 4900.0 pg/mm2, Rmax 37.0 pg/mm2, ka 628733.109 M-1s-1, kd 0.436 1/s",6.16
same,pKD,"PRVABC59, Concentration 10.0 uM, Immobilization level 5500.0 pg/mm2, Rmax 32.0 pg/mm2, ka 715576.018 M-1s-1, kd 0.434 1/s",6.22
same,pKD,"PRVABC59, Concentration 10.0 uM, Immobilization level 10000.0 pg/mm2, Rmax 31.0 pg/mm2, ka 878454.345 M-1s-1, kd 0.618 1/s",6.15
same,pKD,"PRVABC59, Concentration 10.0 uM, Immobilization level 12000.0 pg/mm2, Rmax 51.0 pg/mm2, ka 505054.059 M-1s-1, kd 0.503 1/s",6
same,pKD,"PRVABC59, Concentration 10.0 uM, Immobilization level 13000.0 pg/mm2, Rmax 45.0 pg/mm2, ka 775706.649 M-1s-1, kd 0.539 1/s",6.16
N#C[C@H](Nc1ccc2c(c1)CNC2)c1cc(Cl)cc(C2CC2)c1,pKD,"PRVABC59, Concentration 10.0 uM, Immobilization level 10000.0 pg/mm2, Rmax 28.0 pg/mm2, ka 179746.524 M-1s-1, kd 1.36 1/s",5.12
same,pKD,"PRVABC59, Concentration 10.0 uM, Immobilization level 12000.0 pg/mm2, Rmax 42.0 pg/mm2, ka 91353.604 M-1s-1, kd 0.386 1/s",5.37
same,pKD,"PRVABC59, Concentration 10.0 uM, Immobilization level 13000.0 pg/mm2, Rmax 52.0 pg/mm2, ka 98756.182 M-1s-1, kd 0.944 1/s",5.02
O=C(Nc1ccc2c(c1)CNC2)c1cc(Cl)cc2c1CCC2,pKD,"PRVABC59, Concentration 10.0 uM, Immobilization level 10000.0 pg/mm2, Rmax 25.0 pg/mm2, ka 106816.236 M-1s-1, kd 0.472 1/s",5.36
same,pKD,"PRVABC59, Concentration 10.0 uM, Immobilization level 12000.0 pg/mm2, Rmax 64.0 pg/mm2, ka 30866.003 M-1s-1, kd 0.225 1/s",5.14
same,pKD,"PRVABC59, Concentration 10.0 uM, Immobilization level 13000.0 pg/mm2, Rmax 31.0 pg/mm2, ka 79832.742 M-1s-1, kd 0.384 1/s",5.32
O=C(Nc1ccc2c(c1)[C@H]1CC[C@H]2N1)c1cc(Cl)cc2[nH]ncc12,pKD,"PRVABC59, Concentration 10.0 uM, Immobilization level 3900.0 pg/mm2, Rmax 29.0 pg/mm2, ka 207440.056 M-1s-1, kd 1.881 1/s",5.04
same,pKD,"PRVABC59, Concentration 10.0 uM, Immobilization level 4900.0 pg/mm2, Rmax 21.0 pg/mm2, ka 356637.156 M-1s-1, kd 1.239 1/s",5.46
same,pKD,"PRVABC59, Concentration 10.0 uM, Immobilization level 5500.0 pg/mm2, Rmax 38.0 pg/mm2, ka 209576.876 M-1s-1, kd 1.619 1/s",5.11
same,pKD,"PRVABC59, Concentration 10.0 uM, Immobilization level 10000.0 pg/mm2, Rmax 35.0 pg/mm2, ka 240196.621 M-1s-1, kd 1.957 1/s",5.09
same,pKD,"PRVABC59, Concentration 10.0 uM, Immobilization level 12000.0 pg/mm2, Rmax 27.0 pg/mm2, ka 216801.208 M-1s-1, kd 1.112 1/s",5.29
same,pKD,"PRVABC59, Concentration 10.0 uM, Immobilization level 13000.0 pg/mm2, Rmax 42.0 pg/mm2, ka 287948.566 M-1s-1, kd 1.743 1/s",5.22
O=C(Nc1ccc2c(c1)CNC2)c1cc(F)cc2[nH]nnc12,pKD,"PRVABC59, Concentration 10.0 uM, Immobilization level 10000.0 pg/mm2, Rmax 22.0 pg/mm2, ka 162374.237 M-1s-1, kd 0.724 1/s",5.35
same,pKD,"PRVABC59, Concentration 10.0 uM, Immobilization level 12000.0 pg/mm2, Rmax 50.0 pg/mm2, ka 32556.979 M-1s-1, kd 0.41 1/s",4.9
same,pKD,"PRVABC59, Concentration 10.0 uM, Immobilization level 13000.0 pg/mm2, Rmax 48.0 pg/mm2, ka 67317.145 M-1s-1, kd 0.674 1/s",5
Cc1cc(NC(=O)c2cc(Cl)cc3[nH]ncc23)ccc1N1CCNCC1,pKD,"PRVABC59, Concentration 10.0 uM, Immobilization level 10000.0 pg/mm2, Rmax 68.0 pg/mm2, ka 142841.774 M-1s-1",4.45
same,pKD,"PRVABC59, Concentration 10.0 uM, Immobilization level 12000.0 pg/mm2, Rmax 26.0 pg/mm2, ka 204393.234 M-1s-1, kd 2.532 1/s",4.91
same,pKD,"PRVABC59, Concentration 10.0 uM, Immobilization level 13000.0 pg/mm2, Rmax 38.0 pg/mm2, ka 209487.853 M-1s-1, kd 3.706 1/s",4.75
O=C(Nc1ccc2c(c1)CNC2)c1cccc2[nH]ncc12,pKD,"PRVABC59, Concentration 10.0 uM, Immobilization level 10000.0 pg/mm2, Rmax 19.0 pg/mm2, ka 1068955.381 M-1s-1, kd 0.689 1/s",6.19
same,pKD,"PRVABC59, Concentration 10.0 uM, Immobilization level 12000.0 pg/mm2, Rmax 37.0 pg/mm2, ka 703955.922 M-1s-1, kd 0.285 1/s",6.39
same,pKD,"PRVABC59, Concentration 10.0 uM, Immobilization level 13000.0 pg/mm2, Rmax 29.0 pg/mm2, ka 931164.005 M-1s-1, kd 0.45 1/s",6.32
CCc1nc2c(C(=O)Nc3ccc4c(c3)CNC4)cc(Br)cc2[nH]1,pKD,"PRVABC59, Concentration 10.0 uM, Immobilization level 10000.0 pg/mm2, Rmax 30.0 pg/mm2, ka 310193.647 M-1s-1, kd 0.373 1/s",5.92
same,pKD,"PRVABC59, Concentration 10.0 uM, Immobilization level 12000.0 pg/mm2, Rmax 36.0 pg/mm2, ka 171120.142 M-1s-1, kd 0.256 1/s",5.83
same,pKD,"PRVABC59, Concentration 10.0 uM, Immobilization level 13000.0 pg/mm2, Rmax 31.0 pg/mm2, ka 250565.843 M-1s-1, kd 0.327 1/s",5.88
COCCNC(=O)[C@H](Nc1ccc2c(c1)CNC2)c1cc(Cl)cc(C2CC2)c1,pKD,"PRVABC59, Concentration 10.0 uM, Immobilization level 10000.0 pg/mm2, Rmax 39.0 pg/mm2, ka 617826.514 M-1s-1, kd 0.092 1/s",6.83
same,pKD,"PRVABC59, Concentration 10.0 uM, Immobilization level 12000.0 pg/mm2, Rmax 47.0 pg/mm2, ka 381252.779 M-1s-1, kd 0.077 1/s",6.7
same,pKD,"PRVABC59, Concentration 10.0 uM, Immobilization level 13000.0 pg/mm2, Rmax 46.0 pg/mm2, ka 474021.576 M-1s-1, kd 0.094 1/s",6.7
O=C(Nc1ccc2c(n1)CNC2)c1cc(Cl)cc2[nH]ncc12,pKD,"PRVABC59, Concentration 10.0 uM, Immobilization level 3900.0 pg/mm2, Rmax 29.0 pg/mm2, ka 330423.124 M-1s-1, kd 0.318 1/s",6.02
same,pKD,"PRVABC59, Concentration 10.0 uM, Immobilization level 4900.0 pg/mm2, Rmax 43.0 pg/mm2, ka 188485.066 M-1s-1, kd 0.307 1/s",5.79
same,pKD,"PRVABC59, Concentration 10.0 uM, Immobilization level 5500.0 pg/mm2, Rmax 45.0 pg/mm2, ka 189855.655 M-1s-1, kd 0.314 1/s",5.78
same,pKD,"PRVABC59, Concentration 10.0 uM, Immobilization level 10000.0 pg/mm2, Rmax 55.0 pg/mm2, ka 105317.175 M-1s-1, kd 0.527 1/s",5.3
same,pKD,"PRVABC59, Concentration 10.0 uM, Immobilization level 12000.0 pg/mm2, Rmax 96.0 pg/mm2, ka 37343.204 M-1s-1, kd 0.288 1/s",5.11
same,pKD,"PRVABC59, Concentration 10.0 uM, Immobilization level 13000.0 pg/mm2, Rmax 49.0 pg/mm2, ka 130791.962 M-1s-1, kd 0.347 1/s",5.58
